Compound activity deposited in PubChem by National Center for Advancing Translational Sciences (NCATS).
Most compounds without a hit are left out; they make up all but 8% or so of the library.
SARS PLP yeast: qHTS of Yeast-based Assay for SARS-CoV PLP; AID 485353, 2010; Potency, µM (highest dose often 32.9 µM), without a hit: at the top dose activity, positive = growth rescue, hits mostly activators; S. cerevisiae expressing SARS-CoV PLpro, growth rescue; 330,000 compounds, 0.19% hits; calls by dose curve; further: potency means the concentration at half of the fitted maximal effect; 0% is about no effect; nearly all actives have a fitted effect of over 55% in size
Lassa entry inh: qHTS for Inhibitors of binding or entry into cells for Lassa Virus; Lassa virus pseudotype entry inhibition, cell reporter; Potency, µM (series often up to 37.9 µM), inactives show at the top dose activity change, negative = inhibition, actives largely listed as inhibitors; 300,000 compounds, 1.2% hits; calls by dose curve; tested in HEK293 cells; further: potency means the concentration at half of the fitted maximal effect; on the % scale 0 is the no-effect control and ±100 the full control effect; nearly all actives have a fitted effect of over 50% in size
HCV inh: qHTS Assay for Inhibitors of Hepatitis C Virus (HCV). Potency, µM (series often up to 41.8 µM), inactives show top-dose activity change, negative = inhibition, usual class: inhibitors. AID 651820, 2012. Huh7.5.1 HCVcc-Cre infection, luciferase reporter, 44 h. 340,000 compounds, 3.4% hits; active means well fitted inhibition curve with a large enough effect; inconclusive means small, poorly fitted or top-dose-only effect, or another doubt; inactive means no such curve, though single readings can be large or run the other way; further: potency means the concentration at half of the fitted maximal effect; on the % scale 0 is the no-effect control and ±100 the full control effect
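Whole-lifecycle infectious HCVcc-Cre system; cells 1,000/well, compound then virus (~0.5 moi) added 4 h after plating, 44 h culture. Luciferase read 15 sec following 15 min substrate incubation, room temp.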
HCMV inh: qHTS Assay for inhibitors of the human cytomegalovirus (HCMV). HFF cells, HCMV-luciferase reporter, 72 h; active compounds read low. activity change, negative = inhibition, % at 57.5 µM. 410,000 compounds, 4.5% hits; in the data active means activity change below about -60%; inconclusive means no clear call, values can overlap the other calls; inactive means above about -39%; further: on the % scale 0 is the no-effect control and ±100 the full control effect
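Steps: HFFs plated, 16 h 37C; compounds added; HCMV-luciferase added to MOI 1 PFU/cell; 72 h 37C; OneGlo reagent, 5 min room temperature; luminescence read, normalized to controls.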
FMDV antiviral: High Throughput Screening for Foot and Mouth Disease Virus Antivirals; FMDV antiviral cell-based qHTS; Potency, µM (titrated, usually from 57.9 µM), for inactives: top-dose activity change, negative = inhibition, most hits filed as inhibitors; 410,000 compounds, 1.2% hits; AID 1159524, 2015; calls by dose curve; tested in HEK293T cells; further: read-out not given here; potency means the concentration at half of the fitted maximal effect; on the % scale 0 is the no-effect control and ±100 the full control effect; nearly all actives have a fitted effect of over 45% in size
Marburg entry inh: qHTS for inhibitors of binding or entry into cells for Marburg Virus; AID 540276, 2011; Marburg virus pseudotyped entry inhibition, cell reporter; 300,000 compounds, 1.8% hits; Potency, µM (doses to about 37.8 µM), for the others: at the top dose activity change, negative = inhibition, most hits filed as inhibitors; calls by dose curve; tested in HEK293 cells; further: potency means the concentration at half of the fitted maximal effect; on the % scale 0 is the no-effect control and ±100 the full control effect
* hit, by the source's call; ? = inconclusive; . = not tested or not shown; [ ] = another dose, or the depositor's remark.

SMILES	SARS PLP yeast	Lassa entry inh	HCV inh	HCMV inh	FMDV antiviral	Marburg entry inh
Cc1nc(CC(=O)Nc2ccc(C)c(C)c2)cs1	.	?	.	5	20%	-1%[46.1 µM]
Cc1ccc(NS(=O)(=O)c2cccc(C(=O)N/N=C/c3c(C)nn(-c4ccccc4)c3N3CCCC3)c2)c(C)c1	-4%	?	13µM*	33	-17%	-44%
O=C(CCc1nc(-c2cccs2)no1)NCc1ccc(F)cc1Cl	-6%	.	-3%	-63*	-4%	.
CC(=O)C1=C(O)C(=O)N(c2nccs2)C1c1ccccc1F (stereo not given)	4%	?	-20%	6	8%	-1%
Cc1ccc(CSc2cn(CC(=O)N3CCCCCC3)c3ccccc23)cc1	.	8.9µM*	.	18	13%	.
COc1cccc(OC)c1C(=O)Nc1cccc(S(=O)(=O)Nc2ccccc2Cl)c1	-5%	.	-2%	0	-2%	.
COc1ccccc1-c1nc2c(c(SCC(=O)Nc3ccc(C)c(C)c3)n1)Cc1c(CO)cnc(C)c1O2	.	-14%[46.1 µM]	.	-76*	-27%	.
Cc1cnc(SCC2CCCO2)nc1C1CCCN(Cc2nc(-c3ccccc3)cs2)C1 (stereo not given)	.	.	.	.	-16%	.
O=C(Nc1ccc(-n2cccc2)cc1)C1=COC2=NC(=O)N(Cc3ccccc3)CCN12	.	.	.	-87*	.	.
NS(=O)(=O)c1ccc(N2CCN(S(=O)(=O)Cc3ccccc3)CC2)nc1	4%	-10%[46.1 µM]	11%	27	-7%	-21%[46.1 µM]
O=C(NCc1ccc(Cl)c(Cl)c1)c1ccco1	-12%	9%	18%	0	-23%	-3%
O=C(C#Cc1ccccc1)c1ccco1	-66%	11µM*	?	-99*	8.9µM*	?
O=C(/C=C/c1ccccc1)NC(NC(=S)Nc1ccc(Cl)cc1Cl)C(Cl)(Cl)Cl (stereo not given)	12%	?	10µM*	.	-25%	?
O=C(c1cnccn1)N1CCc2ccccc2C1	0%	11%	13%	-100*	17%	-2%[46.1 µM]
Nc1cc(OC(=O)c2ccco2)nn1S(=O)(=O)c1ccc(F)cc1	-12%	3%	-23%	-22	2%	2%
COCCN=C1Sc2nc3ccc(C)cc3cc2CN1Cc1ccco1	-6%	19%	-22%	-10	0%	-10%
O=C(NCC1CCCO1)C1CCN(S(=O)(=O)c2cc(Cl)ccc2Cl)CC1 (stereo not given)	1%	.	8%	5	-9%	4%[46.1 µM]
O=C(Oc1ccc(Cl)c2cccnc12)N1CCCCCC1	-7%	18%	-25%	-100*	-11%	20%
C=C1CC2C(CCC3(C)C2CCC3(O)C(C)=O)C2(C)CCC(=O)C=C12 (stereo not given)	-1%	5.6µM*	-12%	-79*	25µM*	?
CSc1ccc(CSCC(=O)N2CCN(S(=O)(=O)c3ccc(C)cc3C)CC2)cc1	9%	.	8.9µM*	-20	?	.
Cc1ccc(Nc2cc(C)nc3c(C)cccc23)cc1	-1%	3%[46.1 µM]	?	-34	-13%	10µM*
O=C(c1cnccn1)N1CCc2ccccc21	3%	17%	14%	-8	19%	6%
CC(C)CNc1ccc2c(c1)OC[C@H](C)NS2(=O)=O	.	.	.	3	.	.
c1ccc(-n2cc(CN3CCCC(CN4CCCC4)C3)c(-c3ccc4c(c3)OCO4)n2)cc1 (stereo not given)	0%	.	13µM*	?	-8%	.
C=C(C)C(O)CC/C(C)=C/Cc1c(O)ccc(C(=O)/C=C/c2ccc(O)cc2)c1O (stereo not given)	-27%	.	?	-67*	?	.
SMILES	SARS PLP yeast	Lassa entry inh	HCV inh	HCMV inh	FMDV antiviral	Marburg entry inh
COc1ccc(C(=O)/C(=C\N(C)C)n2nc(C)cc2C)cc1	0%	?	10%	-18	-7%	?
O=[N+]([O-])c1cc(Cl)cc(C2=NCCN2)c1	9%	?	8.9µM*	20	4%	?
Cc1ccc(Nc2sc(C(=O)c3ccc(F)cc3)c(N)c2S(=O)(=O)c2ccc(C)cc2)cc1	.	1.1µM*	.	-8	-8%	.
C=CCc1ccc(OCCCCN2CC(C)CC(C)C2)c(OC)c1 (stereo not given)	-1%	?	-14%	-28	-23%	7.1µM*
Cc1ccc2c(c1N)C(=O)c1ccccc1C2=O	0%	.	-19%	191	18%	.
COc1ccc(Cc2nc3ccc(C(=O)NCCCN4CCN(C)CC4)cc3o2)cc1	.	?	.	34	?	.
O=C(COc1ccc(Cl)cc1)Nc1sc2c(c1C(=O)Nc1cccc(Cl)c1)CCCC2	.	5%[46.1 µM]	.	-38	-15%	.
COc1cccc(N=Nc2ccc(O)c3ncccc23)c1	5%	?	6.3µM*	-100*	-4%	?
CC(C)Cn1c(SCC(=O)N2CCc3ccccc3C2)nc2cc(Cl)ccc2c1=O	8%	0%	-9%	-20	0%	-9%
C=C1C(=O)C=C2CN(C(=O)c3ccccc3)[C@@](Cc3ccc(F)cc3)(C(=O)OC)[C@@H]12	-25%	21µM*	?	.	3.2µM*	?
c1ccc(CNc2oc(-c3ccccc3)nc2-c2cccc3ccccc23)cc1	.	.	.	.	.	-27%[14.2 µM]
COc1cc(C(=O)OCC(=O)N2c3ccccc3NC(=O)C2(C)C)ccc1OCC(C)C	3%	?	6.3µM*	-12	?	?
Cc1ccc2c(c1)c1c3n2CCN(CCC(=O)O)C3CCC1 (stereo not given)	0%	23%	24%	20	0%	?
Cc1ccc(-n2c(=O)c3c(c4cc(C)ccc4n3C)n(CC(=O)c3ccc(Cl)cc3)c2=O)cc1	.	13%[46.1 µM]	.	-2	-14%	.
Cc1ccccc1NS(=O)(=O)c1cccc(C(=O)Nc2cccc(C(=O)O)c2)c1	-11%	.	7%	33	-11%	.
Cc1ccccc1N=Nc1c(C)[nH]n(-c2ccccc2)c1=O	0%	3%	18%	.	20%	15%[46.1 µM]
Cc1ccc(-n2[nH]c(C)c(C=Nc3ccc(S(=O)(=O)N4CCOCC4)cc3)c2=O)c(C)c1	?	.	2%	?	.	7%
Cc1cccc(-c2cccc(C(=O)N3CCc4c(cnc(C)c4CNC(=O)c4cncs4)C3)c2)c1	.	.	.	.	-19%	.
O=C1SC(c2ccccc2)=C/C1=C\N1CCCCC1	-10%	5%	11µM*	100	.	28%
COc1cc(S(=O)(=O)NCCc2c(C)[nH]c3ccccc23)c(C)cc1C	.	?	.	-103*	34%	?
Cc1ccc(CNc2nc(NCc3ccccc3)nc3ccsc23)c(C)c1	.	.	.	-63*	?	.
